# Test results as given in PubChem BioAssay.
# Calls of active or inactive are those of the source.
# How the values were obtained:
# [1] = optical density shifts of acrAB sulA E. coli – strain DRC41, OD650, 48 h, E. coli filamentation inducer project, primary screen (AID 1152); conditions: higher = more signal, called active from +8 up or from −8 down;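 also: E. coli MC1000 strain DRC41 lacking acrAB efflux pump and sulA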
# [2] = probe aLefty1 binding on compound microarray – biochemical, small-molecule microarray, 635/667 nm fluorescence, primary screen (AID 1153); conditions: higher = more signal;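 also: score merges spot fluorescence with signal-to-noise ratio from the scanned slide images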
# [3] = plasmodial surface anion channel blockers, osmotic lysis – cell-based, P. falciparum Indochina, OD700, 1 h, primary screen (AID 1154); conditions: P. falciparum Indochina infected RBC osmotic lysis, higher = more signal, called active from +8 up or from −8 down
# [4] = plasmodial surface anion channel blockers, osmotic lysis – cell-based, P. falciparum Indochina, OD700, 2 h, primary screen (AID 1155);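 also: lysis reports solute entry through the parasite surface anion channel PSAC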; conditions: P. falciparum Indochina infected erythrocytes, higher = more signal, called active from +8 up or from −8 down
# [5] = changes in parasitized red cell lysis, either direction – P. falciparum Indochina, OD700, 3 h, PSAC antagonist project, primary screen (AID 1156); conditions: P. falciparum-infected erythrocytes, osmotic lysis, higher = more signal, called active from +8 up or from −8 down
# [6] = plasmodial surface anion channel blockers, osmotic lysis – cell-based, P. falciparum Indochina, OD700, 18 h, primary screen (AID 1157); conditions: P. falciparum Indochina infected erythrocytes, osmotic lysis OD700, 18 h; higher = more signal, called active from +8 up or from −8 down
# [7] = S6 kinase pathway phospho-S6 level changes – cell-based, A549, cytoblot, luminescence, serum-stimulated, primary screen (AID 1158); conditions: 5 h, higher = more signal;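 also: serum-stimulated A549 lung adenocarcinoma cells; signal is phosphorylated S6 detected by cytoblot immunostaining with HRP secondary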
# [8] = molecular target: NADPH oxidase 2 (Homo sapiens) (UniProt P04839); assay: compounds shifting NOX2 Amplex Red fluorescence – cell-based, HEK293-NOX2, PMA-stimulated, NOX inhibitor project, primary screen (AID 1159); conditions: 45 min, higher = more signal, called active from +8 up or from −8 down; also: test concentration not given here
# [9] = molecular target: NADPH oxidase 4 (Homo sapiens) (UniProt Q9NPH5); assay: compounds shifting NOX4 Amplex Red fluorescence – cell-based, HEK293-NOX4, tetracycline-induced, NOX inhibitor project, primary screen (AID 1160); conditions: HEK293-NOX4, Amplex Red H2O2 fluorescence, 45 min; higher = more signal, called active from +8 up or from −8 down
# [10] = molecular target: NADPH oxidase 5 (Homo sapiens) (UniProt Q96PH1); assay: compounds shifting NOX5 Amplex Red fluorescence – cell-based, HEK293-NOX5, NOX inhibitor project, primary screen (AID 1161); conditions: HEK293-NOX5, ionomycin, 45 min, higher = more signal
# [11] = compound effects on lung adenocarcinoma cell viability – A549, calcein-AM fluorescence, 48 h, basal, profiling panel (AID 1162); conditions: higher = more signal; also: test concentration not given here
# [12] = compound effects on differentiated 3T3-L1 adipocyte viability – cell-based, 3T3-L1 adipocytes, calcein-AM fluorescence, 48 h, basal, profiling panel (AID 1163); conditions: 3T3-L1 adipocytes viability, higher = more signal; also: test concentration not given here
# [13] = compound effects on hepatocellular carcinoma cell viability – HepG2, calcein-AM fluorescence, 48 h, basal, profiling panel (AID 1164); conditions: higher = more signal; also: test concentration not given here
# [14] = compound effects on multiple myeloma cell viability – MM1S, calcein-AM fluorescence, 48 h, basal, profiling panel (AID 1165); conditions: higher = more signal; also: test concentration not given here
# [15] = calcein-AM signal in unstimulated myeloma cells – cell-based, calcein-AM fluorescence, 48 h, PK04 Diversity Set, profiling panel (AID 1166); conditions: RPMI8226 myeloma viability, higher = more signal;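 also: cells grown under basal conditions without added stimulus; test concentration not given here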
# [16] = JC-1 mitochondrial signal, unstimulated HepG2 cells – cell-based, JC-1 fluorescence, 24 h, 100 nL compound, profiling panel (AID 1167); conditions: HepG2 mitochondrial potential, higher = more signal; also: test concentration not given here
# [17] = JC-1 mitochondrial signal, unstimulated adipocytes – cell-based, JC-1 fluorescence, 3T3-L1 adipocytes, 24 h, 100 nL compound, profiling panel (AID 1168); conditions: JC-1 mitochondrial fluorescence, higher = more signal, called active from +8 up or from −8 down; also: test concentration not given here
# [18] = JC-1 mitochondrial signal, unstimulated myeloma cells – cell-based, JC-1 fluorescence, RPMI8226, 24 h, 100 nL compound, profiling panel (AID 1169); conditions: JC-1 mitochondrial potential fluorescence, higher = more signal; also: test concentration not given here
# [19] = JC-1 mitochondrial signal, unstimulated MM1S myeloma – cell-based, JC-1 fluorescence, 24 h, 100 nL compound, profiling panel (AID 1170); conditions: MM1S mitochondrial potential, higher = more signal; also: test concentration not given here
# [20] = resazurin metabolic signal in A549 cells – cell-based, resazurin fluorescence, 24 h, PK04 Diversity Set, profiling panel (AID 1171); conditions: A549 viability, higher = more signal, called active from +8 up or from −8 down; also: test concentration not given here
# Sequence of NADPH oxidase 4 (Homo sapiens) (Q9NPH5 whole entry, looked up): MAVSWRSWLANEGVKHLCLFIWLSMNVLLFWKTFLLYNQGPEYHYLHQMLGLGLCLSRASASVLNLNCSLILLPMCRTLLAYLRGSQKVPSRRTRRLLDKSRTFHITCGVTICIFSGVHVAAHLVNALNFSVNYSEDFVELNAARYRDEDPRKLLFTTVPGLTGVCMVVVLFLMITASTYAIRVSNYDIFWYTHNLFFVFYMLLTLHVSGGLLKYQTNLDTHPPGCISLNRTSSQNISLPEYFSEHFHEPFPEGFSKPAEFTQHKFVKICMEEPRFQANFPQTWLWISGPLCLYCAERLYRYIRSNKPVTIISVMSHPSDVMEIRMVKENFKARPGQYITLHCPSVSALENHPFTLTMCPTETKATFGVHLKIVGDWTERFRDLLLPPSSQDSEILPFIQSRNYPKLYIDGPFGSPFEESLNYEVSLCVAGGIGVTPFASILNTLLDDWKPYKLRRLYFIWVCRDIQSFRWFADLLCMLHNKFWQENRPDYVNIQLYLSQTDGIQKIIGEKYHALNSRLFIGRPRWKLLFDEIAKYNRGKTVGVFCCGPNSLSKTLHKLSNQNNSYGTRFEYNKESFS
# Sequence of NADPH oxidase 5 (Homo sapiens) (Q96PH1 whole entry, looked up): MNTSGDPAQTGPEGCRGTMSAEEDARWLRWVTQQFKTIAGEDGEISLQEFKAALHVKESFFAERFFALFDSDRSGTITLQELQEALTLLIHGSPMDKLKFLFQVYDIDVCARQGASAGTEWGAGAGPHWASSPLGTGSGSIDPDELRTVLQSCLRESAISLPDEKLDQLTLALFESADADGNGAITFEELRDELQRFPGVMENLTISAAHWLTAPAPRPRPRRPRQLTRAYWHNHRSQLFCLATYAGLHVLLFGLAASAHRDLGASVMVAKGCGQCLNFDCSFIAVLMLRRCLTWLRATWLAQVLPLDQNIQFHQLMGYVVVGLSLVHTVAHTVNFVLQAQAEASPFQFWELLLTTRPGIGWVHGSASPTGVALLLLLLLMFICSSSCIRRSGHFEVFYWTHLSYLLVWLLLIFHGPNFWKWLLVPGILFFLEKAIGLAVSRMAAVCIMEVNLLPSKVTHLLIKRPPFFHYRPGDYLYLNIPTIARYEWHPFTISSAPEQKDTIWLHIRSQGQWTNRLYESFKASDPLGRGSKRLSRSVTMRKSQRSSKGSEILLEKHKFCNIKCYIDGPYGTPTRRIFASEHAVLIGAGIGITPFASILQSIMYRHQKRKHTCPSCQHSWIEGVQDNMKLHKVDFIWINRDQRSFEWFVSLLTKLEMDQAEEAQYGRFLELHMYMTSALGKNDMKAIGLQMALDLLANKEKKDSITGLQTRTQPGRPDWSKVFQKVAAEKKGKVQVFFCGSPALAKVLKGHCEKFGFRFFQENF
# Sequence of NADPH oxidase 2 (Homo sapiens) (P04839 whole entry, looked up): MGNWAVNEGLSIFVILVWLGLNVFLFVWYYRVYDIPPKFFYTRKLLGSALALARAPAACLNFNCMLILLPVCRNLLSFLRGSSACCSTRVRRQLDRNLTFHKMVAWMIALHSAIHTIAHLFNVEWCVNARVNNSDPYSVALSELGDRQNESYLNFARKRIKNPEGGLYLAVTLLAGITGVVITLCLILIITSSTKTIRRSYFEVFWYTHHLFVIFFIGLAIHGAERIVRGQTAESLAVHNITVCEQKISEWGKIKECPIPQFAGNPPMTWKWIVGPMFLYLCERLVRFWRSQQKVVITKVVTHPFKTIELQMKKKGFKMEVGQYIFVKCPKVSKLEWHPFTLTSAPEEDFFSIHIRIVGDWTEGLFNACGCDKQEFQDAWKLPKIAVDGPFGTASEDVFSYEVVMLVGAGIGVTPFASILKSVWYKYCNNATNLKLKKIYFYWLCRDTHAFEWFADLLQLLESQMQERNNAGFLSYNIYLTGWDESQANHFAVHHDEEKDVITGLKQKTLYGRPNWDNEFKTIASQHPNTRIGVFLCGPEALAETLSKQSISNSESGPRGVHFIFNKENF
Compound,z-score [1],composite z-score [2],z-score [3],z-score [4],z-score [5],z-score [6],z-score [7],z-score [8],z-score [9],z-score [10],z-score [11],z-score [12],z-score [13],z-score [14],z-score [15],z-score [16],z-score [17],z-score [18],z-score [19],z-score [20]
CC(C)(C)N1C(=O)[C@H]2[C@H]3[C@H](O)[C@H](O)CC(=NOCc4ccccc4)[C@@H]3CC[C@H]2C1=O,0.831 (inactive),-0.0162,0.464 (inactive),-1.53 (inactive),0.877 (inactive),-2.27 (inactive),0.581,-1.57 (inactive),0.413 (inactive),0.791,0.366,0.218,0.586,-0.0096,0.519,0.858,-0.249 (inactive),0.701,-1.01,-1.58 (inactive)
CC(C)=NOCc1cccc(-c2cc(-c3ccccc3)no2)c1,-1.79 (inactive),0.194,0.648 (inactive),-0.166 (inactive),-0.532 (inactive),-0.388 (inactive),-0.947,1.21 (inactive),0.439 (inactive),-0.0547,-0.398,0.0768,0.0628,-1.06,-0.375,-0.499,-0.302 (inactive),-0.112,0.354,-0.798 (inactive)
COC(=O)CC=C[C@@H](C)[C@@H](C=NO[C@@H](C)c1cc(-c2c(C)cc(C)cc2C)no1)OC,-1.45 (inactive),0.0004,3.39 (inactive),-0.032 (inactive),0.505 (inactive),-1.37 (inactive),2.15,-1.04 (inactive),-0.771 (inactive),-3.87,-0.542,1.05,-0.618,0.0635,-0.466,-1.13,-0.613 (inactive),-0.549,-1.19,0.16 (inactive)
CC(=O)C[C@H](O)[C@@H](NC(=O)OC(C)(C)C)C(C)C,-0.593 (inactive),-0.196,0.427 (inactive),-0.649 (inactive),1.48 (inactive),-1.64 (inactive),1.63,0.2 (inactive),-0.658 (inactive),-1.63,0.143,0.819,0.0838,-0.476,-0.531,-0.538,-0.0163 (inactive),-0.545,-0.347,-0.289 (inactive)
CC(CCN1CCCCc2nc(C)c(C)cc21)=NOC(C)CN1CCCc2nc(C)c(C)cc21 (stereo not given),-1.7 (inactive),0.79,1.6 (inactive),0.549 (inactive),-0.19 (inactive),0.488 (inactive),-0.569,-1 (inactive),0.11 (inactive),-1.79,-0.587,-0.315,-0.253,-2.66,-0.681,0.346,-1.7 (inactive),0.133,-0.269,0.37 (inactive)
CC(CCC(=O)OC[C@H]1O[C@H](C#Cc2ccccc2)C=C[C@@H]1Oc1ccc(C)cc1)=NO[C@@H](C)c1cn([C@H](CO)Cc2ccccc2)nn1,-0.913 (inactive),-0.247,10.5 (active),0.542 (inactive),1.78 (inactive),-1.05 (inactive),0.672,-1.54 (inactive),-0.298 (inactive),-0.428,-0.487,0.725,-0.982,-0.622,-2.17,0.453,-0.346 (inactive),0.496,-0.0262,0.555 (inactive)
COc1ccc(O[C@H]2C=C[C@@H](c3ccccc3)O[C@@H]2COC(=O)N2CCCCC2)cc1,0.309 (inactive),0.174,2 (inactive),-0.213 (inactive),-0.0257 (inactive),-0.169 (inactive),-0.428,-0.138 (inactive),0.334 (inactive),-1.71,-0.0152,-0.303,0.0678,-0.979,-1.22,1.23,-0.0796 (inactive),-0.358,0.125,1.57 (inactive)
CO[C@@H]1COC(=O)CC=C[C@@H](C)[C@@H]2C=C[C@H](O)[C@@H](COC(=O)[C@H](C)NC(=O)CC=C[C@H]1C)O2,0.457 (inactive),-0.626,-0.761 (inactive),-1.27 (inactive),0.564 (inactive),-2.4 (inactive),-0.309,-0.573 (inactive),0.165 (inactive),0.605,0.495,0.29,-0.857,0.23,0.706,-0.086,-1.62 (inactive),0.583,-0.385,0.612 (inactive)
CCCNC(=O)[C@@H]1c2ccccc2C(=O)N(Cc2ccccc2Cl)[C@H]1c1ccc(CO)cc1,2.47 (inactive),0.227,1.8 (inactive),0.0323 (inactive),0.621 (inactive),-0.505 (inactive),0.335,-0.988 (inactive),0.601 (inactive),-0.33,2.5,1.42,2.37,-0.138,1.23,3.3,0.0089 (inactive),0.325,0.661,2.06 (inactive)
